# Results from ChEMBL document CHEMBL2218924, “A broad activity screen in support of a chemogenomic map for kinase signalling research and drug discovery” (Biochem J, 2013).
# Experiments:
# [1] = biological target: T1, Tyrosine-protein kinase receptor TYRO3 (Homo sapiens) (UniProt Q06418); settings: at 1 µM
# T1 sequence (whole entry): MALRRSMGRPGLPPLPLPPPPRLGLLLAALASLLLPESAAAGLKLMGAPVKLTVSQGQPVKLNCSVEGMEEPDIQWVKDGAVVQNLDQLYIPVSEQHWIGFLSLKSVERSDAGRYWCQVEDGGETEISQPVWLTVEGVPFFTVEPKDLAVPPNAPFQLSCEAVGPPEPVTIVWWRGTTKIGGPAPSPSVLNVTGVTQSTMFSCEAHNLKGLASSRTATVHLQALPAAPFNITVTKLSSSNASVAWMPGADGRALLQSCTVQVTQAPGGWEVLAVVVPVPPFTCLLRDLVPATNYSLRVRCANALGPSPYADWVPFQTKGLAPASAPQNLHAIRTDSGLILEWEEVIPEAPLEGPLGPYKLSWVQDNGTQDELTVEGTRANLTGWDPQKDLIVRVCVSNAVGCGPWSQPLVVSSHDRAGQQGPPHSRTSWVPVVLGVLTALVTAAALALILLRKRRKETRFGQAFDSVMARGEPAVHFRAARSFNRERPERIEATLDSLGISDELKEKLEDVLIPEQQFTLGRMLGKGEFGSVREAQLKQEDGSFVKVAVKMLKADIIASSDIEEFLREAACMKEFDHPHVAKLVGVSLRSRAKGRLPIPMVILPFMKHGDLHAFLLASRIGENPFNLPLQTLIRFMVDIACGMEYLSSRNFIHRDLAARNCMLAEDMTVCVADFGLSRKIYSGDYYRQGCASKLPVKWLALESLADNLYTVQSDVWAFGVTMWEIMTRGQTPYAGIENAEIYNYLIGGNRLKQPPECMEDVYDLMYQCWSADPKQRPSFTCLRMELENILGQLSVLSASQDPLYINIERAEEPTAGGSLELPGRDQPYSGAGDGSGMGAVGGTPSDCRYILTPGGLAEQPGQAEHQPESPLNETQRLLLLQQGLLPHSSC
# [2] = biological target: T1, Tyrosine-protein kinase receptor TYRO3 (Homo sapiens); settings: at 10 µM
# [3] = biological target: Ribosomal protein S6 kinase alpha-1 (Homo sapiens) (UniProt Q15418); settings: at 1 µM
# [4] = biological target: Ribosomal protein S6 kinase alpha-1 (Homo sapiens) (UniProt Q15418); settings: at 10 µM
# [5] = biological target: Ribosomal protein S6 kinase alpha-3 (Homo sapiens) (UniProt P51812); settings: at 1 µM
# [6] = biological target: Ribosomal protein S6 kinase alpha-3 (Homo sapiens) (UniProt P51812); settings: at 10 µM
# [7] = biological target: Ribosomal protein S6 kinase alpha-2 (Homo sapiens) (UniProt Q15349); settings: at 1 µM
# [8] = biological target: Ribosomal protein S6 kinase alpha-2 (Homo sapiens) (UniProt Q15349); settings: at 10 µM
# [9] = biological target: Ribosomal protein S6 kinase alpha-6 (Homo sapiens) (UniProt Q9UK32); settings: at 1 µM
# [10] = biological target: Ribosomal protein S6 kinase alpha-6 (Homo sapiens) (UniProt Q9UK32); settings: at 10 µM
# [11] = biological target: Mitogen-activated protein kinase 14 (Homo sapiens) (UniProt Q16539); settings: at 1 µM
# [12] = biological target: Mitogen-activated protein kinase 14 (Homo sapiens) (UniProt Q16539); settings: at 10 µM
# [13] = biological target: Mitogen-activated protein kinase 11 (Homo sapiens) (UniProt Q15759); settings: at 1 µM
# [14] = biological target: Mitogen-activated protein kinase 11 (Homo sapiens) (UniProt Q15759); settings: at 10 µM
# [15] = biological target: T2, Mitogen-activated protein kinase 12 (Homo sapiens) (UniProt P53778); settings: at 10 µM
# T2 sequence (whole entry): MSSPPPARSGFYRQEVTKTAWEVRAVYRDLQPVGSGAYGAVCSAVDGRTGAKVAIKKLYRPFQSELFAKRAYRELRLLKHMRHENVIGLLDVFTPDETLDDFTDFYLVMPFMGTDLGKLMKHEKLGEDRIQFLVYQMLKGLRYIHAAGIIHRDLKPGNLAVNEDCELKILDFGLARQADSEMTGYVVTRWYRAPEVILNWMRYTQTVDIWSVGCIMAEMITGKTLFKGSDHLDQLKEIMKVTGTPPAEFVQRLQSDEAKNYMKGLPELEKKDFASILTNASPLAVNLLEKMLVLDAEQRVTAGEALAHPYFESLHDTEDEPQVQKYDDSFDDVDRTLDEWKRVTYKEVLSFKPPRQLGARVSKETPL
# [16] = biological target: T3, Mitogen-activated protein kinase 13 (Homo sapiens) (UniProt O15264); settings: at 10 µM
# T3 sequence (whole entry): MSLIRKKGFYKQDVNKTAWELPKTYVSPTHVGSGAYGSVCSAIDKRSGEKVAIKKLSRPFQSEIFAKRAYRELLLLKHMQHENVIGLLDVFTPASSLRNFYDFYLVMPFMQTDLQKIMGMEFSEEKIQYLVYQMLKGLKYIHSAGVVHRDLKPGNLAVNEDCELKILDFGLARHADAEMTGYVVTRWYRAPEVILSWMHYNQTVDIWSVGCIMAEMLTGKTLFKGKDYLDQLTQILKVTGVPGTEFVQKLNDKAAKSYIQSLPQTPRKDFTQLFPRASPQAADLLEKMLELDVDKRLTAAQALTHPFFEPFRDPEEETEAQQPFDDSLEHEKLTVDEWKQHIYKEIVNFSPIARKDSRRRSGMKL
# [17] = biological target: T4, Serine/threonine-protein kinase Sgk1 (Homo sapiens) (UniProt O00141); settings: at 1 µM
# T4 sequence (whole entry): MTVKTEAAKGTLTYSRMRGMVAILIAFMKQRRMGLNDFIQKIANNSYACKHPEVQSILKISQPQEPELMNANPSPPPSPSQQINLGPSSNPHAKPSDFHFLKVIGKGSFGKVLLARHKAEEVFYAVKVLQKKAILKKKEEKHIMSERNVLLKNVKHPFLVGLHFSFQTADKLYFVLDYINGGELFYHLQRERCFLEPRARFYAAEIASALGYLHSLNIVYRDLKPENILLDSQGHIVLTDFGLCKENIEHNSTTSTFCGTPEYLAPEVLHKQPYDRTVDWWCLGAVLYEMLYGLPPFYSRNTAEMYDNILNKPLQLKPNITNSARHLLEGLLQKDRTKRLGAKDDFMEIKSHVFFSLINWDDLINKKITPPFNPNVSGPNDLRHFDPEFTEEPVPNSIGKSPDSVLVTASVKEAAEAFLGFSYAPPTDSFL
# [18] = biological target: T4, Serine/threonine-protein kinase Sgk1 (Homo sapiens); settings: at 10 µM
# [19] = biological target: T2, Mitogen-activated protein kinase 12 (Homo sapiens); settings: at 1 µM
# [20] = biological target: T3, Mitogen-activated protein kinase 13 (Homo sapiens); settings: at 1 µM
# Ribosomal protein S6 kinase alpha-3 (Homo sapiens), sequence (P51812 whole entry): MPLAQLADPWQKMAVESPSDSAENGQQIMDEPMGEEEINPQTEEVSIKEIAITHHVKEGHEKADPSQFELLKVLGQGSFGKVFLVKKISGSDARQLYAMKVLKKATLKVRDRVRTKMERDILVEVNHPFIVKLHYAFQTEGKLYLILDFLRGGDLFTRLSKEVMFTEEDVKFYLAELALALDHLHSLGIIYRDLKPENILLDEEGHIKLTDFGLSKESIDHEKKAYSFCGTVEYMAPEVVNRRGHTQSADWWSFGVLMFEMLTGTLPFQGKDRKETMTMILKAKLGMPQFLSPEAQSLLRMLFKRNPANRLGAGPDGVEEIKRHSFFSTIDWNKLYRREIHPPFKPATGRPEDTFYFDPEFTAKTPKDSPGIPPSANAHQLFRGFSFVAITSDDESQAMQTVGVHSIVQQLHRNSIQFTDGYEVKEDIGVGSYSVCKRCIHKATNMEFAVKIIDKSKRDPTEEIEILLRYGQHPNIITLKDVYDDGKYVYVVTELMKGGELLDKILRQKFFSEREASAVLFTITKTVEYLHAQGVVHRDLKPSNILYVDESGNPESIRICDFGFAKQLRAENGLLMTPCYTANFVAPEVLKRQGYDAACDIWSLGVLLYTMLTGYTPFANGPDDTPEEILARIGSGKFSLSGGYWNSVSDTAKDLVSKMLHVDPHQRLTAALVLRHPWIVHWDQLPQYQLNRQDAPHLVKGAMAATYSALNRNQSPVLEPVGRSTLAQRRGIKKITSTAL
# Ribosomal protein S6 kinase alpha-1 (Homo sapiens), sequence (Q15418 whole entry): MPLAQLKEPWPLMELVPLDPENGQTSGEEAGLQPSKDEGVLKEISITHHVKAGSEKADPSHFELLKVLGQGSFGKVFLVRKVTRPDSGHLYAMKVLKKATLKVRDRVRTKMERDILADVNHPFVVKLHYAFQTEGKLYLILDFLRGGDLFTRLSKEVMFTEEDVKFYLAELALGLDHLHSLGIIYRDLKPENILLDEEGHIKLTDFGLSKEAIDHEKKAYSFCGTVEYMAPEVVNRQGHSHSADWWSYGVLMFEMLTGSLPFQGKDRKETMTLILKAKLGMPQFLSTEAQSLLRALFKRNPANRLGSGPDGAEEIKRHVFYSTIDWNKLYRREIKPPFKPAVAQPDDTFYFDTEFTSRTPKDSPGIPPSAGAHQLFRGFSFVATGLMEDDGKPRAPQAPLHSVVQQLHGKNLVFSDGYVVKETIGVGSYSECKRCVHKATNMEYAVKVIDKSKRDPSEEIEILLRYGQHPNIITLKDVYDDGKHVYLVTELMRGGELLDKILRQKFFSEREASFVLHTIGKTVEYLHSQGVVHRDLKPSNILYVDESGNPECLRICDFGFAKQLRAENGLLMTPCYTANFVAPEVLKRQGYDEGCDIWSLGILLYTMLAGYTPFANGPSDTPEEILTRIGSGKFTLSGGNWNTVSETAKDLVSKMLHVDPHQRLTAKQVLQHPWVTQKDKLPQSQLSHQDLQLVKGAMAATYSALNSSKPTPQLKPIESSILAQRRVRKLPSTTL
# Ribosomal protein S6 kinase alpha-2 (Homo sapiens), sequence (Q15349 whole entry): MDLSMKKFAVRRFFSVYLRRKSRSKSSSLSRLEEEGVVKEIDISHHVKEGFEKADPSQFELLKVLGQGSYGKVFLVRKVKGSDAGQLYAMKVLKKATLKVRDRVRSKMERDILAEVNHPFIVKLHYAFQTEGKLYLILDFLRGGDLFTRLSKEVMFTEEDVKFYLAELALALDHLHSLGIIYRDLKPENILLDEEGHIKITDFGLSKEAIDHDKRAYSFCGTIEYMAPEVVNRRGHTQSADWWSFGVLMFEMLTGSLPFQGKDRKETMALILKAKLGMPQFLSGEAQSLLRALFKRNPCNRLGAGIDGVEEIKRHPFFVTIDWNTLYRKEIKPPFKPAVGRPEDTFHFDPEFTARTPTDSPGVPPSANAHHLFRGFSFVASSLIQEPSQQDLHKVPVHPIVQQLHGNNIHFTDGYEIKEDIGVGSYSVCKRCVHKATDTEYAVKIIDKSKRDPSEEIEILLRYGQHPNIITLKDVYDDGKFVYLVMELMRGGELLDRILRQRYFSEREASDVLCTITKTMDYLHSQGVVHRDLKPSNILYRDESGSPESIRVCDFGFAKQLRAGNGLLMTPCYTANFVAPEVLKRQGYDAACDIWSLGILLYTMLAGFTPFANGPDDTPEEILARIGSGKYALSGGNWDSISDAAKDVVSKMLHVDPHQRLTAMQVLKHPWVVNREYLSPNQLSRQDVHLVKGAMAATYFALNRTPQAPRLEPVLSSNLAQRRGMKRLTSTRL
# Ribosomal protein S6 kinase alpha-6 (Homo sapiens), sequence (Q9UK32 whole entry): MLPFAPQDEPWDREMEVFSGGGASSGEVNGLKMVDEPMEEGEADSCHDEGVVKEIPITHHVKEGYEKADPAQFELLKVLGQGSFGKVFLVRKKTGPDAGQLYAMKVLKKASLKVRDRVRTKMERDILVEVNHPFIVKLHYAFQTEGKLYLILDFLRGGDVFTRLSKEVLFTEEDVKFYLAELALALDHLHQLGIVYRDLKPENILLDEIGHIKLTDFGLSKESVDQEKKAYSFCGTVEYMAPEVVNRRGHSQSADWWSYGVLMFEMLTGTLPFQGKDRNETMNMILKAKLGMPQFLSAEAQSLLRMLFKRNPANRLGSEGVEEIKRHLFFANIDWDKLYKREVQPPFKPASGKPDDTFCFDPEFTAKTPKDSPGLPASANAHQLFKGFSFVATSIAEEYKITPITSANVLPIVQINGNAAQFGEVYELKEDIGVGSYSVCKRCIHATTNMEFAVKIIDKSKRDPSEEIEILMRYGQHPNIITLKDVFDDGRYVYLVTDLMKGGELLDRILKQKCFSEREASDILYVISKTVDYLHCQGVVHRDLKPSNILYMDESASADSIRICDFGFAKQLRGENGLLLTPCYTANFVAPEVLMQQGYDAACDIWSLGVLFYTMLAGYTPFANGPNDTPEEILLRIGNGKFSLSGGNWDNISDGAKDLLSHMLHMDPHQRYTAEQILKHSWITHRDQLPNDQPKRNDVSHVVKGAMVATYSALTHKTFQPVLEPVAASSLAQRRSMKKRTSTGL
# Mitogen-activated protein kinase 11 (Homo sapiens), sequence (Q15759 whole entry): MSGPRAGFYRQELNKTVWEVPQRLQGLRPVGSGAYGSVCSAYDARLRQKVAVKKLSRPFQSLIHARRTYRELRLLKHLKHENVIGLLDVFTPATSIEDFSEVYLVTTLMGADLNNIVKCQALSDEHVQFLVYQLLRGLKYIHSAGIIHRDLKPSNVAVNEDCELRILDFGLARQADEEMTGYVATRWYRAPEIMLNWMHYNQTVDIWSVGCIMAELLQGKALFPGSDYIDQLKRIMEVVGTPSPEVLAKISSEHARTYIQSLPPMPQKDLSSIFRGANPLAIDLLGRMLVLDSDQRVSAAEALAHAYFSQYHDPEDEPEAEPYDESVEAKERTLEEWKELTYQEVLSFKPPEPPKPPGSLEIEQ
# Mitogen-activated protein kinase 14 (Homo sapiens), sequence (Q16539 whole entry): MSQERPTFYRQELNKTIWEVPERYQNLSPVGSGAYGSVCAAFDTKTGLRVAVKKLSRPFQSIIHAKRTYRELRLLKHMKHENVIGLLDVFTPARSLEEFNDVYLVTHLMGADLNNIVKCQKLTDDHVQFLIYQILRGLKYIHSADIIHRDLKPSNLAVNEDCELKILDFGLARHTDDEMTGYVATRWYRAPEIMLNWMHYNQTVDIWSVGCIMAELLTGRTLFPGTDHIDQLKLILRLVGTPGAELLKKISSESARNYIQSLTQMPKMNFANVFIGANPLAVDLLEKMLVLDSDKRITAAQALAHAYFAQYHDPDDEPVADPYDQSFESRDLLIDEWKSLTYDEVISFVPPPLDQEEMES
smiles,measurement,setting,value
CCn1cnc2c(Nc3cccc(Cl)c3)nc(N[C@@H]3CCCC[C@@H]3N)nc21,residual activity,[1],93%
same,residual activity,[2],50%
same,residual activity,[3],67%
same,residual activity,[4],16%
same,residual activity,[5],28%
same,residual activity,[6],4%
same,residual activity,[7],30%
same,residual activity,[8],5%
same,residual activity,[9],24%
same,residual activity,[10],7%
same,residual activity,[11],90%
same,residual activity,[12],61%
same,residual activity,[13],94%
same,residual activity,[14],76%
same,residual activity,[15],94%
same,residual activity,[16],81%
same,residual activity,[17],91%
same,residual activity,[18],90%
O=C(c1ccccc1)c1ccc(N2CCOCC2)cc1O,residual activity,[19],100%
same,residual activity,[15],100%
COc1cc2ncnc(Nc3ccc(OCc4ccccc4)cc3)c2cc1OC,residual activity,[1],41%
same,residual activity,[2],60%
same,residual activity,[3],106%
same,residual activity,[4],83%
same,residual activity,[5],52%
same,residual activity,[6],46%
same,residual activity,[7],110%
same,residual activity,[8],72%
same,residual activity,[9],106%
same,residual activity,[10],133%
same,residual activity,[11],102%
same,residual activity,[12],106%
same,residual activity,[13],107%
same,residual activity,[14],102%
same,residual activity,[19],111%
same,residual activity,[15],115%
same,residual activity,[20],127%
same,residual activity,[16],109%
same,residual activity,[17],115%
same,residual activity,[18],80%
O=C(CCCc1ccc(-c2ccccc2F)cc1)Nc1ccc(O)cc1,residual activity,[19],101%
same,residual activity,[15],100%
O=C1Nc2ccc3ncsc3c2/C1=C/c1c[nH]cn1,residual activity,[1],56%
same,residual activity,[2],45%
same,residual activity,[3],28%
same,residual activity,[4],4%
same,residual activity,[5],18%
same,residual activity,[6],1%
same,residual activity,[7],5%
same,residual activity,[8],-1%
same,residual activity,[9],14%
same,residual activity,[10],2%
same,residual activity,[11],80%
same,residual activity,[12],74%
same,residual activity,[13],71%
same,residual activity,[14],35%
same,residual activity,[19],50%
same,residual activity,[15],16%
same,residual activity,[20],62%
same,residual activity,[16],24%
same,residual activity,[17],31%
same,residual activity,[18],7%
COc1cc2nccc(Oc3ccc(NC(=O)Nc4cc(C)on4)c(Cl)c3)c2cc1OC,residual activity,[11],23%
same,residual activity,[12],5%
same,residual activity,[14],5%
CC(C)(C)c1cc(C=C(C#N)C#N)cc(Br)c1O,residual activity,[1],112%
same,residual activity,[2],104%
same,residual activity,[3],111%
same,residual activity,[5],100%
same,residual activity,[6],78%
same,residual activity,[7],106%
same,residual activity,[8],82%
same,residual activity,[9],98%
same,residual activity,[10],106%
same,residual activity,[11],107%
same,residual activity,[12],112%
same,residual activity,[13],110%
same,residual activity,[14],101%
same,residual activity,[19],107%
same,residual activity,[15],110%
same,residual activity,[20],101%
CC[n+]1c(/C=C/N(C)c2ccccc2)n(-c2ccccc2)c2ccc(-c3nc4ccccc4s3)cc21,residual activity,[19],111%
same,residual activity,[15],94%
CCc1nc(-c2ccc(OC)cc2)[nH]c1-c1ccncc1,residual activity,[1],107%
same,residual activity,[2],108%
same,residual activity,[3],105%
same,residual activity,[4],104%
same,residual activity,[5],52%
same,residual activity,[6],55%
same,residual activity,[13],56%
same,residual activity,[14],72%
same,residual activity,[19],108%
same,residual activity,[15],104%
O=c1[nH]c2ccccc2n1C1CCN(Cc2ccc(-c3nc4cc5[nH]cnc5cc4nc3-c3ccccc3)cc2)CC1,residual activity,[1],91%
same,residual activity,[2],91%
same,residual activity,[3],117%
same,residual activity,[4],84%
same,residual activity,[5],68%
same,residual activity,[6],35%
same,residual activity,[7],108%
same,residual activity,[8],93%
same,residual activity,[9],106%
same,residual activity,[10],109%
same,residual activity,[11],75%
same,residual activity,[12],113%
same,residual activity,[13],100%
same,residual activity,[14],103%
same,residual activity,[19],108%
same,residual activity,[15],82%
same,residual activity,[16],91%
same,residual activity,[17],106%
same,residual activity,[18],68%
O=C1Nc2ccccc2/C1=C1/Nc2ccccc2/C1=N\OCCC(O)CO (stereo not drawn),residual activity,[19],95%
O=C1NC(=O)c2c1c1c3ccccc3[nH]c1c1[nH]c3cc(Br)ccc3c21,residual activity,[19],96%
same,residual activity,[15],88%
CCOC(=O)c1c(C)[nH]c(/C=C2\C(=O)Nc3ccccc32)c1C,residual activity,[19],99%
same,residual activity,[15],95%
O=C1Nc2cc(Br)ccc2/C1=C1/Nc2ccccc2/C1=N\O,residual activity,[19],95%
same,residual activity,[15],94%
COc1cc2ncnc(N3CCN(C(=O)Nc4ccc(Oc5ccccc5)cc4)CC3)c2cc1OC,residual activity,[19],93%
same,residual activity,[15],99%
Oc1n[nH]c2nnc(-c3c(-c4ccccc4)nn4ccccc34)cc12,residual activity,[19],96%
same,residual activity,[15],90%
Nc1ncnc2c1c(-c1ccc(Oc3ccccc3)cc1)cn2C1CCCC1,residual activity,[19],99%
same,residual activity,[15],97%
CCC(=O)Nc1ccc2ncnc(Nc3cccc(Br)c3)c2c1,residual activity,[19],101%
same,residual activity,[15],93%
N#C/C(=C(\N)Sc1ccc(N)cc1)c1ccccc1C(F)(F)F,residual activity,[19],104%
same,residual activity,[15],105%
COc1ccc2c(c1)c(C1=C(c3c[nH]c4ccccc34)C(=O)NC1=O)cn2CCCN(C)C,residual activity,[19],100%
same,residual activity,[15],100%
Oc1c2ccccc2c2c3c(cccc13)N=N2,residual activity,[19],82%
same,residual activity,[15],61%
O=C1NC(=O)C(c2cn(CCCn3ccnc3)c3ccccc23)=C1Nc1ccccc1,residual activity,[19],104%
same,residual activity,[15],100%
c1ccc2c(-c3ccncc3)c[nH]c2c1,residual activity,[19],100%
same,residual activity,[15],94%
Cn1sc(=O)n(Cc2ccccc2)c1=O,residual activity,[19],90%
same,residual activity,[15],97%
O=Nc1c(-c2c(O)[nH]c3ccccc23)[nH]c2ccccc12,residual activity,[19],95%
same,residual activity,[15],84%
O=c1cc(N2CCOCC2)oc2c1ccc1ccccc12,residual activity,[19],104%
same,residual activity,[15],90%
O=C1c2ccccc2-[n+]2ccc3c([nH]c4ccccc43)c21,residual activity,[19],89%
same,residual activity,[15],100%
COc1cccc(-c2cc(=O)c3ccccc3o2)c1N,residual activity,[19],102%
same,residual activity,[15],96%
CC#CC(=O)Nc1cc2c(Nc3ccc(F)c(Cl)c3)ncnc2cn1,residual activity,[19],103%
same,residual activity,[15],95%
CC(C)n1cnc2/c(=N/c3cccc(Cl)c3)nc(NCCO)[nH]c21,residual activity,[19],96%
same,residual activity,[15],99%
COc1cc2ncnc(Nc3cccc(Cl)c3)c2cc1OC,residual activity,[19],116%
same,residual activity,[15],103%
O=[N+]([O-])c1ccc(-c2nc(-c3ccc(F)cc3)c(-c3ccncc3)[nH]2)cc1,residual activity,[19],101%
same,residual activity,[15],93%
NC(=O)c1ccc2[nH]c(-c3ccc(Oc4ccc(Cl)cc4)cc3)nc2c1,residual activity,[19],93%
same,residual activity,[15],92%
Nc1n[nH]c2nnc(-c3c(-c4ccccc4)nn4ccccc34)cc12,residual activity,[19],91%
same,residual activity,[15],69%
N#C/C(=C1/Nc2ccccc2S1)c1ccnc(NCCc2cccnc2)n1,residual activity,[19],96%
same,residual activity,[15],72%
COc1ccc(S(=O)(=O)N(CCO)c2ccccc2CN(C)C/C=C/c2ccc(Cl)cc2)cc1,residual activity,[19],99%
same,residual activity,[15],95%
